From PubChem
HT1080-NT tox: kills 2HG-producing HT-1080-NT fibrosarcoma cells; actives 1.6% (n = 360,000); Potency, µM (highest dose often 46.1 µM), without a hit: top-dose activity, negative = less viability, most hits filed as cytotoxic; HT-1080-NT fibrosarcoma viability, CellTiter-Glo ATP luminescence, 48 h;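 further: NT is the 2HG producing partner of a matched IDH1 knockdown line; potency means the concentration at half of the fitted maximal effect; 0% = DMSO-treated cells and -100% = media-only wells without cells; nearly all actives have a fitted effect of over 55% in size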
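750 cells/well, RPMI + 5% FBS; 2 h settle, compound pin-transfer, 48 h at 37 degrees C. CellTiter-Glo 10 min RT, luminescence. Normalized to DMSO and media-only wells.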
ELG1 repair inh: blocks ELG1-dependent DNA repair in HEK293T cells | HEK293T ELG1-luciferase reporter, luminescence, 16 h; DNA damage induced by 5-fluorouridine | Potency, µM (highest dose often 46.1 µM), inactives show top-dose activity change, negative = inhibition, actives largely listed as inhibitors | actives 2.3% (n = 330,000) | AID 504467; further: potency means the concentration at half of the fitted maximal effect; nearly all actives have a fitted effect of over 55% in size
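Luminescence from the luciferase reporter, measured 30 min after ONE-Glo reagent at room temperature, was the read-out. Beforehand, 2,000 cells per well were exposed for 16 hr at 37 °C to 5-fluorouridine together with compound or vehicle.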
HT1080 IDH1KD tx: kills HT-1080 cells with IDH1 knockdown; HT-1080 IDH1 knockdown viability, ATP luminescence, 48 h; Potency, µM (titrated, usually from 46.1 µM), for inactives: at the top dose activity, negative = toxicity, usual class: cytotoxic; actives 2% (n = 360,000);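 further: potency means the concentration at half of the fitted maximal effect; 0% = DMSO wells and -100% = cell-free medium wells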
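After a 2 h attachment period, IDH1KD HT-1080 cells took pin-transferred compound for 48 h at 37 °C; ATP-based luminescence after 10 min room-temperature reagent incubation reported viability.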
IL-1B inflam inh: blocks inflammasome-driven IL-1 beta release | activity change, % at 57.5 µM | THP-1 LPS/ATP IL-1B secretion, AlphaLISA, 16 h; active compounds read low | actives 4.7% (n = 360,000) | AID 743279; in the data active means activity change below about -50%; inconclusive means mostly about -30% to -49%
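THP-1 cells pretreated 1 hr with compounds (up to 57.5 uM final), then stimulated with LPS (250 ng/mL final) plus ATP (1.25 mM final); secreted IL-1B measured by AlphaLISA after 16 hr, decreased signal indicating inhibition.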
TDP1 cell noCPT: qHTS for Inhibitors of human tyrosyl-DNA phosphodiesterase 1 (TDP1): qHTS in cells in absence of CPT; AID 686978, 2013; Potency, µM (doses to about 46.2 µM), for the others: top-dose activity change, negative = growth inhibition, usual class: inhibitors; actives 15% (n = 420,000); DT40 Tdp1-/- hTDP1 cells, no CPT, ATP luminescence, 48 h; further: potency means the concentration at half of the fitted maximal effect; nearly all actives have a fitted effect of over 55% in size
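Readout: luminescence from CellTiter-Glo after 30 min in the dark at RT. Cells: DT40 Tdp1-/- with stable hTDP1, 400/well. Exposure: compounds alone, ≥48 hr, 37 °C.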
DT40 TDP1 CPT: growth inhibition of DT40 Tdp1-/-;hTDP1 cells with camptothecin (screen for TDP1 inhibitors) | chicken DT40 Tdp1-/-;hTDP1 cells + 20 nM CPT, ATP luminescence, 48 h | AID 686979 | Potency, µM (highest dose often 46.2 µM), for inactives: at the top dose activity change, negative = growth inhibition, usual class: inhibitors | actives 12% (n = 420,000); further: potency means the concentration at half of the fitted maximal effect; nearly all actives have a fitted effect of over 55% in size
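Chicken DT40 Tdp1-/- cells stably complemented with human TDP1 were seeded at 400 cells/well in medium containing 20 nM camptothecin, exposed to pin-transferred compounds, and grown at 37 °C for at least 48 hr. Viability was read as ATP luminescence.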
An asterisk follows results filed as active; i = inactive; ? = inconclusive; / = not tested or not shown; [ ] = another dose, or the depositor's remark. A selection: hits, their analogues and other compounds. The true share with any hit is near 19%. Unless noted, the call rests on the fitted dose curve; in most records, active means well fitted curve in the direction sought with a large enough effect; inconclusive means small, poorly fitted or top-dose-only effect, or another doubt; inactive means no such curve, though single readings can be large; an effect the other way counts as inactive or inconclusive. Unless noted, on the % scale 0 is the no-effect control and ±100 the full control effect.

SMILES	HT1080-NT tox	ELG1 repair inh	HT1080 IDH1KD tx	IL-1B inflam inh	TDP1 cell noCPT	DT40 TDP1 CPT
CC(C)Oc1ccc(OCCn2c(S(=O)(=O)O)nc3c(N)ncnc32)cc1	16%	0%	-2%	34	5%	2%
Cc1cccc(NC(c2cccc(Cl)c2)c2ccc3cccnc3c2O)n1 (centres undefined)	/	/	/	/	5.2µM*	5.2µM*
Cc1nc2ccc(NC(=O)c3nn(CC(C)C)c(=O)c4ccccc34)cc2s1	0%	-25%	-14%	-85*	?	?
Cc1ccc2nc(N(Cc3cccnc3)C(=O)C3COc4ccccc4O3)sc2c1 (centres undefined)	/	/	/	/	-12%	-5%
CCN(CC(=O)NCc1ccc(F)cc1)C(=O)C1CCN(S(=O)(=O)c2ccc(C(C)C)cc2)CC1	-2%	-19%	-2%	-27	?	?
CCc1c(C)sc2c1CCN(Cc1cccc(OC)c1)C2c1ccccc1 (centres undefined)	/	/	/	/	5.2µM*	7.3µM*
Cc1cc(Nc2ccc(C)c(C)c2)c2ccccc2n1	?	-25%	16µM*	/	?	?
COc1ccc(N2CCN(C(=O)CSc3nnc4c(C)cc5cc(C)ccc5n34)CC2)cc1	5%	?	15%	-15	?	?
Cc1c(C(=O)N(C)Cc2ccc(F)cc2)sc(=O)n1Cc1ccc(Cl)c(Cl)c1	-24%	/	?	0	23µM*	?
CCCN(CC(=O)Nc1ccccc1C)C(=O)COc1c(C)cccc1C	1%	-6%	1%	-13	6%	?
O=C1CCC2(CCCC2)c2ccccc21	2%	/	1%	8	5%	-5%
CCOc1ccc(C(=O)CN2CCN(S(=O)(=O)c3ccc(OC)cc3)CC2)cc1	-8%	-6%	-11%	14	?	18µM*
Cc1nc(NCc2cccc3c2OCO3)sc1-c1ccn(CC2CCCN(C)C2)n1 (centres undefined)	/	/	/	/	-8%	-5%[9.04 µM]
Cc1cc(NC(=O)CSc2cn(CCNC(=O)c3ccccc3)c3ccccc23)no1	0%	?	4%	-16	?	-21%
O=c1c2oc3nc4c(cc3c2ncn1CCCc1ccccc1)CCCC4	-14%	?	-3%	-53*	?	?
Cc1ccc2c(Sc3ccc(Cl)cc3)c(C(=O)N3CCC(C)CC3)[nH]c2c1	/	/	/	/	21µM*	16µM*
COc1cccc(-c2cc(C(=O)NCc3ccco3)c3ccccc3n2)c1	2%	?	3%	16	?	12µM*
Cc1ncc(S(=O)(=O)C(C)(C)C)c(N)n1	15%	-4%	12%	-7	6%	11%
CCN(C(=O)CSc1nccc(=O)[nH]1)c1cccc2ccccc12	-4%	?	-2%	8	-3%	-11%
CCS(=O)(=O)Nc1ccc(C2=NN(C(=O)c3ccco3)C(c3cccs3)C2)cc1 (centres undefined)	-17%	0%	-14%	i	?	?
O=C(Cn1ncc(Cl)c(Cl)c1=O)NC(=O)NC1CCCCC1	?	?	6.5µM*	-103*	2.9µM*	2.9µM*
CCOc1ccc(-c2nc(SC(C(C)=O)C(=O)N(C)C)c3c(=O)n(C)c(=O)n(C)c3n2)cc1 (centres undefined)	/	/	/	/	-18%	-5%
CNC(=O)c1cc2cccc(OC)c2oc1=O	-5%	5%	-1%	15	10%	-7%
Cc1ccc(C)c(N2CCN(C(=O)c3cc(C)nc4c3c(C)nn4-c3ccccc3)CC2)c1	/	/	/	/	18µM*	?
COc1ccc(CN(C(=O)CSc2nnc(-c3ccccc3C)o2)c2ccc(F)cc2)cc1	?	?	?	-3	23µM*	?
SMILES	HT1080-NT tox	ELG1 repair inh	HT1080 IDH1KD tx	IL-1B inflam inh	TDP1 cell noCPT	DT40 TDP1 CPT
CCCCNC(=O)CSc1nc2cc3c(cc2c(=O)n1Cc1ccc(C(=O)NCCc2ccc(OC)c(OC)c2)cc1)OCO3	/	/	/	/	-7%	12%
CCOC(=O)C1CCCN(C(=O)c2cnn(-c3ncc4c(n3)-c3ccccc3CCC4)c2C2CC2)C1 (centres undefined)	/	/	/	/	-21%	11%
COc1ccccc1NC(=O)c1cc([N+](=O)[O-])ccc1N1CCOCC1	-6%	9%	-1%	27	-29%	-11%
Cc1ccccc1N1CC(c2nc3ccccc3n2Cc2ccc(Br)cc2)CC1=O (centres undefined)	/	/	/	/	16µM*	?
C[N+](C)(C)CCN1C(=O)c2ccccc2C1=O	22%	/	8%	0	-17%	-4%
O=C(CNC(=O)c1cccc(Cl)c1)NCCCSc1ccccc1	2%	0%	3%	1	23µM*	?
Cc1cc(Cl)ccc1-c1nc(NC(C)C)nc2ccsc12	-2%	/	0%	15	23µM*	18µM*
COc1cccc2c1OC[C@@H](CO)[C@H]2N(C)C(=O)Nc1ccc(Cl)cc1Cl	0%	-17%	-15%	23	10µM*	13µM*
COc1ccc(NC(=O)C(NS(=O)(=O)c2cccc3nsnc23)c2ccccc2)cc1 (centres undefined)	/	/	/	/	-7%	-25%
COCC(=O)Nc1cccc(-c2ccc3nncn3n2)c1	-3%	21%	1%	-4	17%	-14%
Cc1ccc(S(=O)(=O)c2nnn3c2nc(N2CCCC2)c2sccc23)cc1C	/	/	/	/	-19%	3%
O=C(Cn1ccn(-c2ccc(F)cc2)c(=O)c1=O)Nc1ccc(F)cc1	/	/	/	/	-5%	9%
O=C(Nc1nnc(SCC(=O)N2CCCc3ccccc32)s1)c1ccccc1	0%	?	1%	-12	-8%	14%
N#Cc1c(NC(=O)CSc2nnnn2C2CCCCC2)sc2c1CCCC2	9%	0%	12%	15	16µM*	?
O=C(N/N=C/c1cccc(Br)c1)c1ccc(Cn2cc(Br)cn2)o1	?	?	-21%	-73*	?	2%
